High-throughput results deposited in PubChem by National Center for Advancing Translational Sciences (NCATS).
Rows were chosen to be rich in hits. Some 21% of all compounds tested hit in one or more screens of this group.
DRD3 antagonist: D3 dopamine receptor (human) antagonism | P35462 | D3R cells, DiscoveRx beta-arrestin luminescence, antagonist mode; hits give low values | 360,000 tested, 2.5% active | max response, negative = inhibition, %; in the data active = max response below about -50%; inconclusive = no clear call, values can overlap the other calls; also: % is scaled to controls: 0 for no effect and ±100 for the full control effect
Target sequence (P35462 whole entry, looked up): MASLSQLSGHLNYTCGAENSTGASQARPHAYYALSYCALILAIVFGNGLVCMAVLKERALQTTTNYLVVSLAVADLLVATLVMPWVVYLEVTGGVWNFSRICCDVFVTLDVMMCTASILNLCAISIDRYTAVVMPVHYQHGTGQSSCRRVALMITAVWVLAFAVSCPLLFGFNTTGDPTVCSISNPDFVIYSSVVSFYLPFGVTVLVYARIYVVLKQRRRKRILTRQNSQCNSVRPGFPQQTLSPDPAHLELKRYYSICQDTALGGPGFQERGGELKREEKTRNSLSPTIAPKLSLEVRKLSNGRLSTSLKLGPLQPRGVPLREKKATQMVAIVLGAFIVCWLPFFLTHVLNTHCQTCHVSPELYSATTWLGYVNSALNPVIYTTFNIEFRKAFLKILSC
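Cells expressing the human receptor were seeded at 1500 cells/well, incubated overnight at 37 degrees C in 5% CO2, then exposed to library compounds with dopamine controls for 90 minutes at 37 degrees C before luminescent detection.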
TDP1 cell noCPT: qHTS for Inhibitors of human tyrosyl-DNA phosphodiesterase 1 (TDP1): qHTS in cells in absence of CPT; DT40 Tdp1-/- hTDP1 cells, no CPT, ATP luminescence, 48 h; Potency, µM (doses to about 46.2 µM), for inactives: at the top dose activity change, negative = growth inhibition, usual class: inhibitors; 420,000 tested, 15% active; also: potency is read from the fitted curve at half-maximal effect; % is scaled to controls: 0 for no effect and ±100 for the full control effect; nearly all actives have a fitted effect of over 55% in size
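Luminescent ATP content (CellTiter-Glo) served as the growth readout. Knockout chicken DT40 cells expressing human TDP1 were exposed to compounds without camptothecin for a minimum 48 hr at 37 °C.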
DT40 TDP1 CPT: growth inhibition of DT40 Tdp1-/-;hTDP1 cells with camptothecin (screen for TDP1 inhibitors); chicken DT40 Tdp1-/-;hTDP1 cells + 20 nM CPT, ATP luminescence, 48 h; Potency, µM (titrated, usually from 46.2 µM), for the others: at the top dose activity change, negative = growth inhibition, actives largely listed as inhibitors; 420,000 tested, 12% active; AID 686979; also: potency is read from the fitted curve at half-maximal effect; % is scaled to controls: 0 for no effect and ±100 for the full control effect; nearly all actives have a fitted effect of over 55% in size
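Chicken DT40 Tdp1-/- cells complemented with human TDP1, 400 cells/well, exposed to compounds plus 20 nM camptothecin for at least 48 h at 37 C; viability read as ATP content by CellTiter-Glo luminescence.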
ClpP mod: qHTS Assay for Activators of ClpP. purified B. subtilis ClpP, FRET peptide cleavage, 20 min. Potency, µM (series often up to 57.5 µM), for the others: top-dose activity change, negative = active. 340,000 tested, 1.9% active; active = well fitted falling curve with a large enough effect; inconclusive = small, poorly fitted or top-dose-only effect; inactive = no such curve, though single readings can be large or run the other way; also: potency is read from the fitted curve at half-maximal effect; the source files actives as falling curves though it sought activators and does not explain the sign; nearly all actives have a fitted effect of over 65% in size
Target sequence (P80244 whole entry, looked up): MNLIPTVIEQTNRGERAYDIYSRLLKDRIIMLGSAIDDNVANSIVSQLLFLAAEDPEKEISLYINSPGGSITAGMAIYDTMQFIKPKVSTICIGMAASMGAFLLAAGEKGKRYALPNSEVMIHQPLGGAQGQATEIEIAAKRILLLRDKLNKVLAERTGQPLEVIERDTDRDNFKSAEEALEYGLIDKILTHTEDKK
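Purified B. subtilis ClpP, 10 microg/mL final in Tris/HCl pH8 with KCl, BSA, glycerol and Tween-20, cleaved an Abz/nitrotyrosine-quenched decapeptide. Fluorescence (ex 320, em 430) was read at 0 and 20 min at room temperature. Delta was normalized to 5.8 microM ADEP and DMSO/no-enzyme controls.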
IL-1B inflam inh: inflammasome signaling inhibition, IL-1 beta readout; THP-1 LPS/ATP IL-1B secretion, AlphaLISA, 16 h; hits give low values; activity change, % at 57.5 µM; 360,000 tested, 4.7% active; in the data active = activity change below about -50%; inconclusive = mostly about -30% to -49%; also: % is scaled to controls: 0 for no effect and ±100 for the full control effect
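Secreted IL-1B measured by AlphaLISA bead assay after 16 h compound exposure of THP-1 cells; compounds (final up to 57.5 uM) added 1 h before LPS (250 ng/mL) and ATP (1.25 mM) stimulation; lower signal means less secretion.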
DRD3 agonist: D3 dopamine receptor (human) agonism; P35462; D3R DiscoveRx beta-arrestin cells, luminescence, 90 min; max activation, %; 410,000 tested, 0.58% active; AID 652048; in the data active = max activation above about 30%; also: 0% is about no effect
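Agonist mode: compounds and dopamine controls were applied to plated cells for 90 min at 37 degrees C after an overnight attachment at 1500 cells/well. Luminescent read-out followed 30 - 60 minutes at room temperature with DiscoveRx detection reagent.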
Numbers without * were called inactive; u = inconclusive; x = no result shown. Unless noted, calls follow the shape of the dose curve; as a rule, active = well fitted inhibition curve with a large enough effect; inconclusive = small, poorly fitted or top-dose-only effect; inactive = flat fitted curve, though single readings scatter.

SMILES	DRD3 antagonist	TDP1 cell noCPT	DT40 TDP1 CPT	ClpP mod	IL-1B inflam inh	DRD3 agonist
Cc1ccc(C)c(S(=O)(=O)N(C)C2(C)CCS(=O)(=O)C2)c1 (configuration not stated)	0.1	-17.4%	-17.0%	x	10.5	2.4
Cn1c(=O)c2c(-c3ccccc3)n(-c3cc(C(=O)O)ccc3O)cc2n(C)c1=O	9.3	4.8%	-14.8%	-14.7%	7.5	2.5
O=C(NC1CC1)c1ccc(Cl)c(S(=O)(=O)N2CCOCC2)c1	2.6	-10.1%	-3.5%	x	1.2	1.8
CCOc1ccc(NC(=S)/C(=C(\[O-])c2ccc(C)c([N+](=O)[O-])c2)[n+]2ccccc2)cc1	1.7	14.6µM*	u	-1.8%	13.0	5.1
COc1cc(CNc2ccc(N3CCCC3)cc2)cc(Cl)c1OC	u	2.59µM*	2.31µM*	x	u	-8.1
COc1ccc(-c2nc3c4ccccc4n(CC(=O)N4CCN(c5ccccc5F)CC4)c(=O)n3n2)cc1	x	u	u	-2.2%	x	-19.8
CCOC(=O)c1c(C)c(C)n(Cc2cccc(OC)c2OC)c1C	-14.7	23.1µM*	u	-4.2%	-10.5	-2.8
Cc1nc(C)c(-c2csc(Nc3ccc(S(N)(=O)=O)cc3)n2)s1	0.2	u	u	-5.5%	-58.9*	1.9
CCCCNc1nc2ccccc2nc1Cl	5.9	-24.6%	-5.8%	x	23.4	1.8
CCO[C@H]1OC(C(=O)NCc2nc3ccccc3[nH]2)=C[C@@H](c2ccc(Br)cc2)[C@@H]1CCCO	2.9	u	u	-1.4%	-15.9	11.5
COc1cc(OC)c(NC(=O)CC(c2cccs2)N2Cc3ccccc3C2=O)cc1Cl (configuration not stated)	x	18.4µM*	23.1µM*	-1.1%	x	-11.4
CCc1ccc(OCC(=O)N/N=C(\C)c2ccc(OC(F)F)cc2)cc1	4.0	-27.0%	1.6%	x	-0.5	-1.5
OC(COc1ccc2ccccc2c1Br)Cn1ccnc1 (configuration not stated)	0.0	20.6µM*	u	-1.1%	-24.8	-11.2
Cc1noc(C)c1-c1ccc(C(=O)NCc2ccc(Cl)cc2)c2occc12	u	u	u	-29.6%	u	-3.3
COc1cccc(Cc2nc3ccccc3nc2SCC(=O)NCCc2ccccc2)c1	x	18.4µM*	18.4µM*	-3.2%	x	1.9
Cc1ccc(-c2csc(NC(=O)C3=COCCO3)n2)cc1	-1.5	u	u	-4.0%	-0.9	4.1
COc1cccc(/C=N/NC(=O)CN2CC(c3ccccc3)CC2=O)c1O (configuration not stated)	-19.5	18.4µM*	u	-18.5%	92.2	0.1
CCCN1CCC(=O)N(CCN=[N+]=[N-])CC1	-7.5	0.4%	-12.8%	-1.6%	5.9	-5.9
COc1ccc2c(c1)C=C(CN1CCN(Cc3ccccc3C)C(CCO)C1)CO2 (configuration not stated)	u	u	-20.6%	x	u	-23.5
CN(C)C(=O)N1CCC(C(=O)N2CCCC(C(=O)c3ccc(C(C)(C)C)cc3)C2)CC1 (configuration not stated)	3.0	16.4µM*	u	2.6%	-5.3	0.2
COc1ccc(Cl)cc1NC(=O)COC(=O)CC(C)(C)CC1=NS(=O)(=O)c2ccccc2N1	x	20.6µM*	u	-2.1%	x	0.6
CC(C)(C)c1ccc(O)c(N=Cc2cc3c(cc2[N+](=O)[O-])OCO3)c1	-7.1	16.4µM*	u	x	48.8	7.8
CCC(CC)c1nnc(NC(=O)Cc2c[nH]c3ccccc23)s1	22.7	23.1µM*	25.9µM*	3.1%	1.5	-7.4
COc1ccc(C(C[N+](=O)[O-])c2c(-c3ccccc3)cc3ccccn23)cc1 (configuration not stated)	-50.3*	18.4µM*	23.1µM*	3.7%	-20.2	-2.9
O=C(COC(=O)CCSc1ccccc1Cl)NCc1ccco1	-12.8	-13.7%	-6.3%	x	-3.5	2.9
SMILES	DRD3 antagonist	TDP1 cell noCPT	DT40 TDP1 CPT	ClpP mod	IL-1B inflam inh	DRD3 agonist
COc1cccc2sc(N3CCN(C(=O)c4ccc([N+](=O)[O-])o4)CC3)nc12	-10.7	18.4µM*	20.6µM*	-2.1%	-83.9*	-8.0
COc1ccc(NC(=O)CN(C)CC(=O)NCCc2ccc(F)cc2)cc1	-8.4	0.8%	-0.9%	-1.8%	0.9	-13.3
Cc1ccc(NC(=O)COC(=O)Cc2ccc(Br)cc2)cc1S(=O)(=O)N1CCOCC1	-14.1	-12.3%	-1.4%	x	-7.9	-6.3
COc1ccc(-c2nc(C#N)c(NC(C)c3ccccc3)o2)cc1OC (configuration not stated)	43.9	16.4µM*	u	u	u	1.7
CC(C)(C)NC(=O)CSC(=Nc1cccc(F)c1)NC#N	-9.5	u	u	0.1%	-96.7*	-10.9
COC1(OC)C(/C=C/c2ccc(Cl)cc2)C(C#N)(C#N)C1(OC)OC (configuration not stated)	u	8.2µM*	8.2µM*	-4.5%	-101.5*	-1.3
CCOc1cc2[nH]c(=S)n(CCN3CCC(C)CC3)c(=O)c2cc1OCC	0.0	-35.0%	-25.3%	3.5%	-2.4	-9.4
CN(C)CCCN1C(=O)c2cc3ccccc3cc2C1=O	0.2	-19.4%	-1.4%	3.9%	-5.6	2.3
COc1ccc(CCNc2oc(-c3ccccc3OC)nc2C#N)cc1	21.6	u	u	-45.9%	u	-15.1
O=C(c1c[nH]c2ccccc12)C(O)C(c1ccccc1)N1CCOCC1 (configuration not stated)	-25.5	u	-20.0%	1.2%	19.2	-7.0
Cc1c(C(=O)NCC2CCCO2)sc2nc(-c3ccc(F)cc3)cn12 (configuration not stated)	0.0	u	14.6µM*	-3.8%	-27.0	-8.2
CCOc1cc2[nH]c(=S)n(Cc3ccc(C(=O)NCCCN4CCOCC4)cc3)c(=O)c2cc1OCC	3.5	18.4µM*	u	1.6%	0.0	-13.1
CN(C(=O)c1ccc2c(c1)N(Cc1ccccc1F)C(=O)c1ccccc1S2)C1CCCCC1	x	23.1µM*	u	2.3%	x	-13.8
COc1ccc2c(c1)[nH]c1c(=O)n(/N=C/c3ccc(OC)c(CN4CCCC4)c3)cnc12	-15.0	u	u	-1.5%	u	-6.3
